# PubChem BioAssay
# Calls of active or inactive are those of the source.
# How the values were obtained:
# [1] = binders of probe aFSTL3 on microarray, primary screen, stem cell growth factor project, biochemical, small-molecule microarray, fluorescence 635/667 (AID 1064); conditions: higher = more signal;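 further: measures binding of the biotinylated anti-FSTL3 antibody to printed compounds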
# [2] = binders from COS7 lysate, DM2A8 probe, primary screen, torsin A project, cell lysate, small-molecule microarray, fluorescence 635/667 (AID 1065); conditions: higher = more signal, COS7 lysate expressing mutant human TOR1A
# [3] = binders of probe aFGF2 on microarray, primary screen, stem cell growth factor project, biochemical, small-molecule microarray, fluorescence 635/667 (AID 1067); conditions: higher = more signal;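 further: measures binding of biotinylated aFGF2 protein to printed compounds on slides; z-score merges feature fluorescence and signal-to-noise across triplicate slides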
# [4] = binders of probe aFGF10 on microarray, primary screen, stem cell growth factor project, biochemical, small-molecule microarray, fluorescence 635/667 (AID 1071); conditions: higher = more signal;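 further: score merges 667 nm spot intensity and signal to noise from triplicate slides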
# [5] = molecular target: Neurogenic locus notch homolog protein 2 (Homo sapiens) (UniProt Q04721); assay: Notch2 binders on small-molecule microarrays, primary screen, biochemical, small-molecule microarray, 635 nm fluorescence, stem cell growth factors (AID 1073); conditions: Notch2 binding, higher = more signal
# Sequence of Neurogenic locus notch homolog protein 2 (Homo sapiens) (Q04721 whole entry, looked up, canonical isoform): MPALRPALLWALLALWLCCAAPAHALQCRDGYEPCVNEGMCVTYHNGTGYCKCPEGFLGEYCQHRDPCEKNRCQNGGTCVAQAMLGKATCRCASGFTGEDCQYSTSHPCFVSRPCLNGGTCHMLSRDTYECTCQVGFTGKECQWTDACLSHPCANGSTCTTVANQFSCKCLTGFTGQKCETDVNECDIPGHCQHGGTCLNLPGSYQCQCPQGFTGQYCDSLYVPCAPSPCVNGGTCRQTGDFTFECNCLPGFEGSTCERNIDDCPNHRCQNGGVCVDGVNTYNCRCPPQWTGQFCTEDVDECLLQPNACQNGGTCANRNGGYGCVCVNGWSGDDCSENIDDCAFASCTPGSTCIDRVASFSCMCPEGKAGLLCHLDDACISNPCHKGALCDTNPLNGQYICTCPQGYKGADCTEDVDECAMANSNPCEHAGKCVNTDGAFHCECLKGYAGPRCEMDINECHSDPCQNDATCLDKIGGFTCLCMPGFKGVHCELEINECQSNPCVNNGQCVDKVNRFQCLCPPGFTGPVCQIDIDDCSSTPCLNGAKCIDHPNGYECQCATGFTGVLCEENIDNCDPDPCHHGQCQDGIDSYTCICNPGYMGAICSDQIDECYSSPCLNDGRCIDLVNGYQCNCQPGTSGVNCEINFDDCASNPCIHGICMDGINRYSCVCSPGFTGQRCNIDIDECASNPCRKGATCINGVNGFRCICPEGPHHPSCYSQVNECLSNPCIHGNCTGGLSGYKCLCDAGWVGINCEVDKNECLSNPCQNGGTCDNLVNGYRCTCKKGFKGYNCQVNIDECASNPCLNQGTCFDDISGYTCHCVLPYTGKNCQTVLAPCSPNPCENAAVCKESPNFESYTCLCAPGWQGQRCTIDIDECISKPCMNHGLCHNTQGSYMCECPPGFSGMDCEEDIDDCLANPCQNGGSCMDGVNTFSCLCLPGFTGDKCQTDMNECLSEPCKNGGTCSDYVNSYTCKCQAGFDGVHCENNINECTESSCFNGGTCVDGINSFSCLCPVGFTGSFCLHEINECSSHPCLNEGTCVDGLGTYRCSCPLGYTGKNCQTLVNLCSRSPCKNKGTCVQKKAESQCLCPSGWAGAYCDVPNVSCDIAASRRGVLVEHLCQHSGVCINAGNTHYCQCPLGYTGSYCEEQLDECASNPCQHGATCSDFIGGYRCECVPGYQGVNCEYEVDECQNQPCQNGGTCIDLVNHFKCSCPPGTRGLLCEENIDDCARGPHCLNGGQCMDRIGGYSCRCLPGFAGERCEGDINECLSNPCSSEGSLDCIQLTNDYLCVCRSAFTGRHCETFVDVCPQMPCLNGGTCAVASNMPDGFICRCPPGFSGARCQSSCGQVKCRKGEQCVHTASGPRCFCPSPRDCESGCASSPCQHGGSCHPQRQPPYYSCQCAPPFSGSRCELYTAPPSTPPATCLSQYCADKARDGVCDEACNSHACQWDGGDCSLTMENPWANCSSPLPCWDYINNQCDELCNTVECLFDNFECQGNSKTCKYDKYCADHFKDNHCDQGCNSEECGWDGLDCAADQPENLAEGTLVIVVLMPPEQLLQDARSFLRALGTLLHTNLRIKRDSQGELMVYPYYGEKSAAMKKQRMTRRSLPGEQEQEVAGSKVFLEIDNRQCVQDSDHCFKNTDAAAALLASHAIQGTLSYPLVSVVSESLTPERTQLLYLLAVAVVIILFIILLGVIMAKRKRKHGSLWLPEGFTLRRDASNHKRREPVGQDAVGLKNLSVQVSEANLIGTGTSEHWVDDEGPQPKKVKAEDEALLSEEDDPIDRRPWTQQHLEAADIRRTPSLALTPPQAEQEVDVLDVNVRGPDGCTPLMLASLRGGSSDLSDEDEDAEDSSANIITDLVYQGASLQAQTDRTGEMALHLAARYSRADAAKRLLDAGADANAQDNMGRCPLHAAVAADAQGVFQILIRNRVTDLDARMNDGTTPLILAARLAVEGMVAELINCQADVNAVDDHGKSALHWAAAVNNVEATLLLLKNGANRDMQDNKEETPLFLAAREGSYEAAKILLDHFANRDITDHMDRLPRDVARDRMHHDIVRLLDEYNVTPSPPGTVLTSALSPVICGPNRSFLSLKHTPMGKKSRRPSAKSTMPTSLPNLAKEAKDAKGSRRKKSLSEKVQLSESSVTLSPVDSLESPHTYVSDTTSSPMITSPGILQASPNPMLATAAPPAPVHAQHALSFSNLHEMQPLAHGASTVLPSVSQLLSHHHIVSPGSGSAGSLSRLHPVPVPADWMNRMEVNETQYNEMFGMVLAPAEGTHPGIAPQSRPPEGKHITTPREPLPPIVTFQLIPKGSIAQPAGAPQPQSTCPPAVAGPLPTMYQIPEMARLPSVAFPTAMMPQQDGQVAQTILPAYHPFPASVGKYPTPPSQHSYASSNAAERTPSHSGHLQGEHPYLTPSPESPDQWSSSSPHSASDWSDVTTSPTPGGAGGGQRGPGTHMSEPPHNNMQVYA
# [6] = molecular target: Pro-neuregulin-1, membrane-bound isoform (Homo sapiens) (UniProt Q02297); assay: NRG1 binders on small-molecule microarrays, primary screen, psychiatric disease protein project, biochemical, small-molecule microarray, fluorescence 635/667 (AID 1075); conditions: NRG1 binding, 635 nm fluorescence, higher = more signal;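 further: score combines 667 nm spot fluorescence with signal to noise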
# Sequence of Pro-neuregulin-1, membrane-bound isoform (Homo sapiens) (Q02297 whole entry, looked up, the tested form may be a part, canonical isoform): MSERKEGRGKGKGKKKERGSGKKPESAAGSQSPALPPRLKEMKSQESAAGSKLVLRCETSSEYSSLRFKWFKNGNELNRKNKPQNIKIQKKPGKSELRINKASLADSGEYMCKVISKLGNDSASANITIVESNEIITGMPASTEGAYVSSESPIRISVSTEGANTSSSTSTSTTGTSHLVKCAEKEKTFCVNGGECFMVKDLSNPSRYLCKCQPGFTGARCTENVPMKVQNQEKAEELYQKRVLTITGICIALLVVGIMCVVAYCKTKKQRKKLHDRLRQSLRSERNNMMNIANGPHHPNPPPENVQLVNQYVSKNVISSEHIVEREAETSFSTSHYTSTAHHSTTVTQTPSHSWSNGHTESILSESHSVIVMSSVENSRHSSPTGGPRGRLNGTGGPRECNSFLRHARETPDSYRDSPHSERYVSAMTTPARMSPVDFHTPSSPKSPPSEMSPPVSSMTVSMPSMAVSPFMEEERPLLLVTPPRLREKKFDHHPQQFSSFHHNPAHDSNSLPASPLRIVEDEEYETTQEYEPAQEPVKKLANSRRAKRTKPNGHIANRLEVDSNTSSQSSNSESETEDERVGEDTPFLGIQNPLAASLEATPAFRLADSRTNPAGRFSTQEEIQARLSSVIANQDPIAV
# [7] = tested on: Neuregulin-1 EGF-like domain; assay: binders of neuregulin-1 EGF-like domain, primary screen, biochemical, small-molecule microarray, 635 nm fluorescence (AID 1081); conditions: small-molecule microarray binding, higher = more signal;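 further: binding of the protein to compounds printed on small-molecule microarray slides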
# [8] = FRG1 promoter luciferase signal modulators, primary screen, FRG1 inhibition for FSHD, cell-based, C2C12 myotubes, firefly/Renilla luciferase, luminescence (AID 1084); conditions: higher = more signal, called active from +8 up or from −8 down
# [9] = binders of probe aFST on microarray, primary screen, stem cell growth factor project, biochemical, small-molecule microarray, fluorescence 635/667 (AID 1086); conditions: higher = more signal;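 further: score merges 667 nm fluorescence with signal-to-noise of each printed compound spot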
# [10] = binders of probe aHhip on microarray, primary screen, stem cell growth factor project, biochemical, small-molecule microarray, fluorescence 635/667 (AID 1087); conditions: higher = more signal;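 further: score merges spot fluorescence at 667nm with spot signal to noise ratio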
# [11] = tested on: PRMT1 (protein arginine N-methyltransferase 1); assay: PRMT1 binders on small-molecule microarrays, primary screen, biochemical, small-molecule microarray, 635 nm fluorescence (AID 1088); conditions: small-molecule microarray binding, higher = more signal;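 further: binding of Prmt1 protein to compounds spotted on small-molecule microarray slides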
# [12] = yeast growth modulation, basal conditions, primary screen, YJM789 clinical isolate, OD600, 24 h (AID 1089);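 further: growth of clinical yeast isolate S. cerevisiae YJM 789 seeded 1000 cells per well; test concentration not given here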; conditions: S. cerevisiae YJM789 growth, higher = more signal, called active from +8 up or from −8 down
# [13] = fission yeast growth modulation, primary screen, strain 972, OD600, 24 h, no modulator (AID 1090);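 further: basal condition with compound alone and no growth modifier present; test concentration not given here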; conditions: S. pombe 972 growth, higher = more signal, called active from +8 up or from −8 down
# [14] = S. cerevisiae growth modulation with rapamycin, primary screen, strain BY4716, OD600, 96 h (AID 1091); conditions: higher = more signal, called active from +8 up or from −8 down; further: test concentration not given here
# [15] = molecular target: Torsin-1A-interacting protein 2 (Homo sapiens) (UniProt Q8NFQ8); assay: LULL1 binders on small-molecule microarray, primary screen, cell lysate, human LULL1 lysate, 635/667 nm fluorescence (AID 1092); conditions: hLULL1 lysate binding, 635 nm fluorescence, higher = more signal;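 further: probe is lysate of COS7 cells overexpressing human LULL1; score merges per-feature 667 nm fluorescence with signal-to-noise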
# Sequence of Torsin-1A-interacting protein 2 (Homo sapiens) (Q8NFQ8 whole entry, looked up): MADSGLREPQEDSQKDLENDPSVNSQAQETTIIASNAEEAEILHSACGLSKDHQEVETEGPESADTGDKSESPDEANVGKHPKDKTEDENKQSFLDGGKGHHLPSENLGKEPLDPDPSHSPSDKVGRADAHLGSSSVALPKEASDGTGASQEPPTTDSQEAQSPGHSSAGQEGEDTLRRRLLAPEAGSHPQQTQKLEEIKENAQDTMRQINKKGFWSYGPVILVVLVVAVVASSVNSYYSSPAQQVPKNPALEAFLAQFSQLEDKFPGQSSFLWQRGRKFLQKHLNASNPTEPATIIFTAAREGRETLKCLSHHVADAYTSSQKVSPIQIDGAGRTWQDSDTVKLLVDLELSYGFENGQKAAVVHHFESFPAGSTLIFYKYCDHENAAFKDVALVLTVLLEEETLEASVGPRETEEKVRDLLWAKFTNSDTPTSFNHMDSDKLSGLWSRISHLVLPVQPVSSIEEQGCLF
# [16] = E. coli growth modulation, two-sided OD650, primary screen, E. coli filamentation project, strain DRC41, 24 h (AID 1093); conditions: OD650, 24 h, higher = more signal, called active from +8 up or from −8 down;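 further: MC1000 strain lacking acrAB efflux and sulA so SOS filamentation is blocked; test concentration not given here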
# [17] = small-molecule microarray binders of probe aLefty2, primary screen, biochemical, biotinylated probe, 635/667 nm fluorescence (AID 1094); conditions: higher = more signal;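 further: score merges spot fluorescence near 667 nm with spot signal-to-noise ratio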
# [18] = tested on: Noggin (protein binding on small-molecule microarray); assay: Noggin binders on small-molecule microarray, primary screen, biochemical, 635/667 nm fluorescence (AID 1095); conditions: 635 nm fluorescence, higher = more signal;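 further: score merges 667 nm feature fluorescence with signal to noise over triplicate slides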
# [19] = molecular target: Neurogenic locus notch homolog protein 3 (Homo sapiens) (UniProt Q9UM47); assay: NOTCH3 binders on small-molecule microarray, primary screen, biochemical, 635/667 nm fluorescence (AID 1096); conditions: NOTCH3 binding, 635 nm fluorescence, higher = more signal
# [20] = small-molecule microarray binders of probe aEGFR, primary screen, biochemical, biotinylated probe, 635/667 nm fluorescence (AID 1097); conditions: higher = more signal;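 further: probe is a biotinylated anti-EGFR antibody binding compounds printed on slides; score combines fluorescence near 667 nm and signal to noise of each spot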
Structure (SMILES),composite z-score [1],composite z-score [2],composite z-score [3],composite z-score [4],composite z-score [5],composite z-score [6],composite z-score [7],z-score [8],composite z-score [9],composite z-score [10],composite z-score [11],z-score [12],z-score [13],z-score [14],composite z-score [15],z-score [16],composite z-score [17],composite z-score [18],composite z-score [19],composite z-score [20]
Cc1cc2c(nc1C)CCCCN2CC(O)CN1CCCc2nc(-c3ccc(Br)cc3)ccc21 (stereo not given),-0.193,0.514,-0.019,0.673,0.513,0.548,1.02,2.29 (inactive),0.5,-0.146,0.829,-0.178 (inactive),-0.616 (inactive),-0.051 (inactive),-0.0639,0.353 (inactive),-0.0083,0.558,1.11,0.0122
CC(C)=NOC(C)CN1CCCc2nc(C)c(C)cc21 (stereo not given),-0.39,-0.184,-0.0408,0.897,0.652,0.702,0.61,0.833 (inactive),0.17,-0.201,1.58,0.777 (inactive),0.516 (inactive),0.347 (inactive),1.31,-0.196 (inactive),0.406,0.674,1.07,0.0287
COC(=O)C1=C(C)N(Cc2ccccc2)C2=C3C(=O)OCC[C@@H]3[C@@](O)(C(=O)OC)C(=O)N2[C@@H]1c1ccccc1,-0.69,-0.0402,-0.118,0.495,0.346,-0.143,0.0271,0.245 (inactive),-0.0464,0.0139,-0.737,0.833 (inactive),-0.992 (inactive),-0.265 (inactive),0.0296,0.659 (inactive),-0.0342,0.454,0.542,0.0035
CON=C(C)CCC(=O)OC[C@H]1O[C@H](C#Cc2ccccc2)C=C[C@@H]1Oc1ccc(C)cc1,-0.453,-0.172,-0.0563,0.33,-0.598,0.108,0.394,-0.127 (inactive),0.423,0.0854,1.06,1.42 (inactive),-14.2 (active),1.52 (inactive),0.756,0.149 (inactive),-0.143,0.351,0.326,-0.0363
CCN1C(=O)[C@H]2[C@H]3[C@H](O)[C@H](O)CC(=NO[C@@H](C)c4cc(-c5c(C)cc(C)cc5C)no4)[C@@H]3CC[C@H]2C1=O,-0.558,1.13,-0.0243,0.624,0.817,1.08,1.04,0.998 (inactive),0.544,-0.225,1.55,-0.393 (inactive),-1.15 (inactive),-0.875 (inactive),2,1.16 (inactive),-0.0283,0.529,0.994,0.123
CC(=O)OC[C@H]1O[C@H](CC=NOCC[C@@H]2C=C[C@H](OC(C)=O)[C@@H](COC(C)=O)O2)C=C[C@@H]1OC(C)=O,-0.544,1.16,-0.13,0.414,0.29,-0.254,0.537,1.06 (inactive),0.425,0.0623,1.46,-0.996 (inactive),0.526 (inactive),-0.0043 (inactive),0.137,0.712 (inactive),0.0024,0.772,0.757,0.0707
COc1cccc([C@H](O)Cn2cc(-c3ccc(CON=C(C)C)cc3)nn2)c1,-0.131,0.173,-0.0138,0.0967,-0.193,-0.486,0.0451,-0.291 (inactive),0.0775,-0.185,0.0112,-0.733 (inactive),0.16 (inactive),-0.625 (inactive),-0.441,1.2 (inactive),-0.0561,-0.197,-1.27,0.0709
C[C@H]1CC[C@H]2C(=O)O[C@H](CO)CN2[C@@H]1c1ccc(Br)cc1,-0.334,0.544,-0.166,0.051,-0.288,-0.102,-0.238,1.11 (inactive),-0.148,0.2,0.995,-1.57 (inactive),-16.2 (active),-3.33 (inactive),0.139,1.88 (inactive),-0.141,0.417,-0.811,-0.0738
CO[C@@H]1[C@H](O)CO[C@H]1C=Cc1ccccc1,-0.392,-0.0641,-0.0715,0.211,0.128,0.206,0.874,-0.253 (inactive),0.228,-0.283,0.524,0.335 (inactive),-1.14 (inactive),-0.376 (inactive),0.363,0.447 (inactive),-0.0895,0.396,0.0872,-0.0581
CC(C)=NO[C@@H](C)c1cn([C@H](CO)Cc2ccccc2)nn1,-0.0953,0.463,0.153,0.423,0.579,0.763,0.442,-0.88 (inactive),0.907,0.132,0.99,-1.93 (inactive),-2.29 (inactive),-0.735 (inactive),1.03,-0.409 (inactive),-0.127,0.946,0.331,0.255
CC(=O)OC[C@H]1O[C@H](CC=NOC(C)CN2CCCCc3nc(C)c(C)cc32)C=C[C@@H]1OC(C)=O (stereo not given in full),-0.349,2.35,-0.071,0.325,0.965,0.0843,0.978,0.851 (inactive),0.0013,0.158,1.54,-0.814 (inactive),-0.0245 (inactive),-0.151 (inactive),1.51,0.522 (inactive),0.176,1.13,1.01,0.43
O=C1[C@H]2CCn3c(=O)n(Cc4cc5c(cc4Cl)OCO5)c(=O)n3[C@H]2[C@H](O)[C@@H]2O[C@H]12,1.24,-0.0222,-0.162,-0.244,-0.382,-0.156,0.801,-0.162 (inactive),-0.332,0.0156,-0.0582,0.821 (inactive),-0.315 (inactive),-0.224 (inactive),-0.297,0.662 (inactive),-0.255,0.27,-0.802,-0.173
COc1ccc(-c2cnnc(CCCn3ccnc3-c3ccccc3)n2)cc1,-0.368,1.45,-0.121,0.763,0.426,0.278,0.585,0.64 (inactive),0.117,-0.12,0.576,-0.128 (inactive),-0.513 (inactive),1.36 (inactive),0.662,0.222 (inactive),-0.125,0.592,0.876,0.137
CCOC(=O)CCN1C(=O)[C@H]2[C@H]3[C@H](O)[C@H](O)CC(=O)[C@@H]3CC[C@H]2C1=O,-0.577,0.125,-0.16,0.832,0.916,0.102,0.482,-0.407 (inactive),0.658,-0.27,0.58,-0.0366 (inactive),-0.267 (inactive),-0.0766 (inactive),0.846,-0.353 (inactive),-0.198,0.589,0.738,0.0004
CC(C)CN1CCc2nc(-c3ccccc3)c3c(c2C1)CO[C@@H](C)C3,-0.277,0.306,-0.0291,0.923,1.31,0.43,0.846,0.955 (inactive),0.147,-0.16,1.42,-0.319 (inactive),0.218 (inactive),-0.0674 (inactive),1.71,0.801 (inactive),-0.145,1.5,1.08,0.0914
O=C1C=C[C@@H](O)[C@@H]2[C@@H]3C(=O)N(C4CCCCC4)C(=O)[C@@H]3CC[C@@H]12,0.585,0.0002,-0.189,0.442,0.545,0.305,0.968,-0.325 (inactive),0.265,0.0373,0.299,0.126 (inactive),-1.32 (inactive),-1.27 (inactive),0.548,-0.115 (inactive),-0.0678,0.277,0.818,0.0587
O=C1[C@H]2[C@H]3[C@H](O)[C@H](O)CC(=NO[C@@H]4O[C@H](CO)[C@@H](O)[C@H](O)[C@H]4O)[C@@H]3CC[C@H]2C(=O)N1c1cccc(Oc2ccccc2)c1,-0.309,0.21,-0.125,0.649,0.628,0.495,1.02,0.423 (inactive),0.365,0.0373,-0.175,-0.603 (inactive),0.275 (inactive),0.0506 (inactive),0.879,0.364 (inactive),-0.028,0.672,0.449,0.0102
COC(=O)[C@H](C)NC(=O)CCC1CC(OC(=O)NCCc2ccc(F)cc2)CC2(CCCC(COC(=O)NCCc3ccccc3OC)O2)O1 (stereo not given in full),-0.93,-0.328,-0.172,0.706,1.16,0.608,0.729,-0.0438 (inactive),-0.0835,-0.361,1.11,0.522 (inactive),0.89 (inactive),0.896 (inactive),1.16,-0.0328 (inactive),-0.0916,0.452,1.09,0.104
COC(=O)[C@@H]1CC[C@H](C)[C@@H](c2ccc(C)cc2)N1C(=O)c1ccc(C=NOC[C@@H](O)[C@H]2O[C@@H]3OC(C)(C)O[C@@H]3[C@H]2O)cc1,-0.264,0.123,-0.0138,0.343,0.962,0.441,0.72,0.453 (inactive),0.794,-0.271,0.886,-1.17 (inactive),0.459 (inactive),-0.431 (inactive),1.23,1.6 (inactive),-0.0916,0.159,1.14,0.0453
CCOC(=O)[C@H](Cc1ccccc1)NC(=O)CCC1CC(OC(=O)NCc2ccc3c(c2)OCO3)CC2(CCCC(COC(=O)NCCOC)O2)O1 (stereo not given in full),-0.444,1.85,-0.0533,0.688,0.994,0.63,0.773,1.75 (inactive),0.412,0.524,1.56,-0.439 (inactive),-0.25 (inactive),-0.364 (inactive),2.34,-0.141 (inactive),-0.166,0.884,1.05,0.0059
